Test results taken from PubChem BioAssay AID686940 (The Scripps Research Institute Molecular Screening Center, 2013).
Hit rate of the full screen: of about 370,000 compounds, about 2,600 (0.7%) were called active. Only a selection was taken, and actives are over-represented in it overall. A number with no mark means an inactive call.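 The calls were made as follows: active = inhibition above a per-plate cutoff, mean inhibition of test wells between control levels plus 3 SD (cut at about 38% in these data); inactive = the rest.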

What follows are compounds tested against COUP transcription factor 2 (Homo sapiens) (UniProt P24468) (assay: NR2F2 transcriptional activity inhibitors, primary screen, cell-based, luciferase reporter, HEK293T, luminescence (AID 686940;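 also: cells cotransfected with COUP-TFII expression vector driving the NGFI-A reporter; 0% = median of COUP-TF2 test wells and 100% = reporter-only cells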)). Details: HEK293T NGFI-A luciferase reporter, at 8.6 µM, active compounds read high.
Sequence of COUP transcription factor 2 (Homo sapiens) (P24468 whole entry, looked up): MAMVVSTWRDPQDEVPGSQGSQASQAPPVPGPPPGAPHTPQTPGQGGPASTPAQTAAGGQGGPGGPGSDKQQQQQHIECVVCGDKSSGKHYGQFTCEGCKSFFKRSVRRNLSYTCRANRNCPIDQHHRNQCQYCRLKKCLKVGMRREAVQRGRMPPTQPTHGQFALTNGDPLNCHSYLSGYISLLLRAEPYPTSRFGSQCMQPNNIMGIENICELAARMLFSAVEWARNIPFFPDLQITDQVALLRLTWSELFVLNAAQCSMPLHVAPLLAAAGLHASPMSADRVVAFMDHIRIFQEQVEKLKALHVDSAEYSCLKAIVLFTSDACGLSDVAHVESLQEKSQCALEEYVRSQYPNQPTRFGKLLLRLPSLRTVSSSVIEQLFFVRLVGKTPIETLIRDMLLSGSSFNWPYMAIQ

Row | SMILES | inhibition
1 | CCCS(=O)(=O)N1CCC(CCOc2ccccc2)(C(=O)OCC)CC1 | 12%
2 | Cc1cc(C(=O)NNC(=O)CCC2CCCCC2)c(C)o1 | 3.17%
3 | COCC(C)n1c(SCC(=O)NC2CCCCC2C)nc2ccccc2c1=O (centres undefined) | 1.47%
4 | COc1ccc(-n2c(C)cc(C(=O)CSc3nnc(-c4cccs4)o3)c2C)cc1 | 54.9% (active)
5 | COc1cc(C(=O)Nc2cc(C(F)(F)F)ccc2N2CCOCC2)ccc1O | -16.6%
6 | Cc1ccc(F)cc1NC(=O)CSCc1c(C)noc1C | 2.99%
7 | O=C(Nc1ccc(Br)cn1)C1CCN(S(=O)(=O)c2cccs2)CC1 | 48.1% (active)
8 | O=C(CCc1ccccc1)NCCc1cccs1 | -20.7%
9 | Cc1ccc(OCC(=O)Nc2ccc(N3CCN(C(=O)c4ccco4)CC3)cc2)c(C)c1 | 44.3% (active)
10 | CCOC(=O)[C@]12CCCC3=C1N(CCC3)C(=O)[C@@H](CC(=O)N1CCSCC1)C2 | -5.73%
11 | Cc1ccc(Cn2cc(COC(=O)N(C)Cc3ccccc3)nn2)cc1 | 4.98%
12 | COc1ccc(/C=C2/SC(=O)N(CCCCCC(=O)Nc3ccccc3C(=O)O)C2=S)cc1 | 48% (active)
13 | CCCCN1CCN(C(=O)c2ccc3c(c2)NC(=O)C(C)(C)O3)CC1 | -23.3%
14 | COC(=O)CC1CCc2cc(C)cc(C(CC(C)C)NC(=O)[C@H](CC(C)C)NC(=O)OCc3ccccc3)c2O1 (some centres undefined) | 5.51%
15 | CCOC(=O)[C@]12CCCCC/C=C\1N(Cc1ccc(OC)cc1)C(=O)[C@H]2CC(=O)NCCCN1CCCC1=O | 1.89%
16 | CC(c1ccc(N)cc1)c1cn(C)c2ccccc12 (centres undefined) | -16.2%
17 | CCC(=O)c1c(CC)c2n3c1=CC[C@H]3CC(Br)C=2 (some centres undefined) | 6.74%
18 | CCOc1ccc(NS(=O)(=O)c2ccc(Cl)c(C(=O)N(C)Cc3cccnc3)c2)cc1 | -10.5%
19 | CC(CCN1CCC(C(O)(c2ccccc2)c2ccccc2)CC1)Oc1ccc([N+](=O)[O-])cc1Cl (centres undefined) | 10.1%
20 | O=C(Nc1ccc(N2CCOCC2)c(Cl)c1)c1ccc(S(=O)(=O)N2CCOCC2)cc1 | 6.88%
21 | Cc1c(C)c2cc3c4c(oc3c(C)c2oc1=O)CCCC4 | -4.7%
22 | O=C(c1ccco1)N(Cc1nc2ccccc2c(=O)[nH]1)C1CCCC1 | -0.35%
23 | O=C(Nc1ccc(Br)cc1)OCCN1C(=O)CCC12CCC(c1ccccc1)CC2 (centres undefined) | -11.1%
24 | COc1ccc(NS(=O)(=O)c2ccc(NC(=O)c3ccc(N(C)S(C)(=O)=O)cc3)cc2)cc1 | 60.6% (active)
